# Assay outcomes: PubChem BioAssay, National Center for Advancing Translational Sciences (NCATS)
# Shown is part of a subset that was picked to be rich in hits.
# nsP2pro inh: blocks chikungunya virus nsP2 protease peptide cleavage. 31,000 compounds, 1.1% hits. FRET peptide cleavage, nsP2pro, fluorescence 1 h. Q8JUX6. Potency, µM (titrated, usually from 24.9 µM), inactives show top-dose activity change, negative = inhibition, most hits filed as inhibitors; further: nearly all actives have a fitted effect of over 60% in size
#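 Recombinant nsP2pro (150 nM) was preincubated with compound 15 min at room temperature in 10 mM Tris-HCl pH 8.0, 0.01% Tween 20. Peptide 2 FRET substrate (2.5 uM) was then added and fluorescence read after 1 h. Seven-point series, up to 25 uM.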
# nsP2 cell sec: cell-based CHIKV nsP2 protease inhibition, secondary; Potency, µM (titrated, usually from 51.1 µM), for the others: at the top dose activity change, negative = inhibition, usual class: inhibitors; cell-based CHIKV nsP2 protease reporter assay; shares compounds with nsP2pro inh; 450 compounds, 10% hits; further: nearly all actives have a fitted effect of over 70% in size
# NSP2 full ctr: inhibits full-length CHIKV NSP2 enzyme; Full-length CHIKV NSP2 protease enzymatic counterscreen; 410 compounds, 39% hits; shares compounds with nsP2pro inh; Potency, µM (doses to about 50.7 µM), inactives show top-dose activity change, negative = inhibition, hits mostly inhibitors; AID 1964101; further: nearly all actives have a fitted effect of over 65% in size
# Furin counterscr: selectivity counter-screen for CHIKV nsP2 protease inhibitors: human furin. shares compounds with nsP2pro inh. Recombinant human furin enzymatic counterscreen, fluorogenic substrate. Potency, µM (series often up to 50.6 µM), for the others: top-dose activity change, negative = inhibition, usual class: inhibitors. 410 compounds, 6% hits. AID 1964102
# Target sequence (P09958 whole entry, looked up): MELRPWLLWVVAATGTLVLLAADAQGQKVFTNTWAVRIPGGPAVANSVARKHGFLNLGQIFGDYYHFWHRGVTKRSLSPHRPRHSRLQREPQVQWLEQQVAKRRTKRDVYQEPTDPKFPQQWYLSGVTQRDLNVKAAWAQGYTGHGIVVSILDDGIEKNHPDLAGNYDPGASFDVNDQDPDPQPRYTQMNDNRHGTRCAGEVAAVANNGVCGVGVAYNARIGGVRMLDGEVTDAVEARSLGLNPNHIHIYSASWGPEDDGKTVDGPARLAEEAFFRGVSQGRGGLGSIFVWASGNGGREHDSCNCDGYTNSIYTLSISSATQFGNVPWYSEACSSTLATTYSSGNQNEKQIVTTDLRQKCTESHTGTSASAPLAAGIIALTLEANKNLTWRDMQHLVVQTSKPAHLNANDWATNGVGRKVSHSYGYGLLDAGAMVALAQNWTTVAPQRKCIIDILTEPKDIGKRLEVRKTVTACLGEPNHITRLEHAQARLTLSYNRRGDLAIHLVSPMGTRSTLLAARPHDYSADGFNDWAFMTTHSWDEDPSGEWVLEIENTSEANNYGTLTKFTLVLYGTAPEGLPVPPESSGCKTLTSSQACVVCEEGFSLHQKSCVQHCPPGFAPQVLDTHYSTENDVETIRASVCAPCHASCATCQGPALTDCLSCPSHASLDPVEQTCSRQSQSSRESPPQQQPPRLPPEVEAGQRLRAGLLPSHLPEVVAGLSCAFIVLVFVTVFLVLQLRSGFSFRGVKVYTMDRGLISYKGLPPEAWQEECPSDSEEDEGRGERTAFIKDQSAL
# nsP2 NS23 pep: nsP2pro inhibition on native NS2/3 peptide substrate; shares compounds with nsP2pro inh; Purified CHIKV nsP2 protease, endogenous NS2/3 peptide cleavage; Potency, µM (titrated, usually from 51 µM), for inactives: at the top dose activity change, negative = inhibition, usual class: inhibitors; 410 compounds, 34% hits; AID 1964103; further: nearly all actives have a fitted effect of over 55% in size
# Papain cs: papain protease inhibition, counterscreen for nsP2pro inhibitors; Potency, µM (doses to about 51 µM), without a hit: at the highest dose activity change, negative = inhibition, hits mostly inhibitors; purified papain protease activity, enzymatic inhibition; 410 compounds, 5% hits; shares compounds with nsP2pro inh; AID 1964104
# nsP2pro conf qHTS: confirmation of CHIKV nsP2 protease inhibitors; shares compounds with nsP2pro inh; AID 1964105; 410 compounds, 43% hits; CHIKV nsP2 protease enzymatic activity, qHTS; Potency, µM (doses to about 25.5 µM), for the others: at the highest dose activity change, negative = inhibition, hits mostly inhibitors; further: nearly all actives have a fitted effect of over 75% in size
# HCV NS3 4A cs: HCV NS3/4A protease inhibition, counterscreen; shares compounds with nsP2pro inh; HCV NS3/4A protease biochemical counterscreen; Potency, µM (doses to about 50.9 µM), hits mostly inhibitors; 410 compounds, 20% hits; AID 1964106; further: nearly all actives have a fitted effect of over 55% in size
# Numbers without * were called inactive; i = inactive; u = inconclusive; ! = a repeat was not active; [ ] = dose if it differs, or a comment. The call rests on the fitted dose curve. On the % scale 0 is the no-effect control and ±100 the full control effect; potency means the concentration at half of the fitted maximal effect.
SMILES,nsP2pro inh,others
Cc1cccc(Nc2ccccc2C(=O)O)c1C,1%,
Cc1ccccc1Cc1c(C)nc2c(C(=O)N3CCC(Cc4nncn4CC4CC4)CC3)cnn2c1C,i,
Cc1cc(NS(=O)(=O)c2ccc(NC(=O)Cc3ccc(F)c(Cl)c3)cc2)no1,5%,
CO/N=C(/C(=O)N[C@@H]1C(=O)N2C(C(=O)O)=C(CSC(=O)c3ccco3)CS[C@H]12)c1csc(N)n1,11µM*!,nsP2 cell sec=-8%;NSP2 full ctr=-5%;Furin counterscr=-5%;nsP2 NS23 pep=9%;Papain cs=u;nsP2pro conf qHTS=-10%;HCV NS3 4A cs=i
O=C(Nc1ccc(N2CCC(N3CCCCC3)CC2)c(C(=O)O)c1)c1ccc(Br)cc1,34%,
Cc1ccc(CN(C)c2ncnc3ccc(-c4ccc5c(c4)OCO5)cc23)o1,-6%,
COc1ccc(C(=O)Nc2ccc(-c3nc4ccccc4[nH]3)cc2)cc1F,-11%,
CC(C)C[C@@H](NC(=O)[C@@H](Cc1ccccc1)NC(=O)[C@H](N)Cc1ccccc1)C(=O)N[C@H](CCCCN)C(=O)N1CCC(N)(C(=O)O)CC1,10%,
COc1ccc(NC(=O)c2cc3c(s2)CN(C2CCCC2)C3)c(OC)c1,i,
O=C(NCc1ccccc1)c1nc(S(=O)(=O)Cc2ccc(F)cc2)ncc1Cl,7.6µM*,nsP2 cell sec=0.46µM*;NSP2 full ctr=12µM*;Furin counterscr=-2%;nsP2 NS23 pep=5.2µM*;Papain cs=-4%;nsP2pro conf qHTS=3.6µM*;HCV NS3 4A cs=u
O=C1c2ccccc2NC(c2ccccc2O)N1Cc1ccccc1 (configuration not stated),-5%,
Fc1ccccc1C1=NC(c2ccc(C(F)(F)F)cc2)=Nc2ccccc2N1,-25%,
CC(C)(O)C1CC(=O)C2(C)C(CCC3(C)C(c4ccoc4)OC(=O)C4OC432)C12CCC(=O)OC2 (configuration not stated),0.86µM*,nsP2 cell sec=2%[17.6 µM];NSP2 full ctr=u;Furin counterscr=6%[17.3 µM];nsP2 NS23 pep=-19%[17.2 µM];Papain cs=-8%[17.2 µM];nsP2pro conf qHTS=u;HCV NS3 4A cs=u
Brc1ccc(CN2CCc3nc(N4CCN(c5ncccn5)CC4)ncc3C2)cc1,33%,
O=C(Cc1ccccn1)NCCNC(=O)c1ccc(-c2cccc(C(F)(F)F)c2)cc1,i,
COc1cccc(CN2C(=O)CCCCC2C(=O)NCCc2c[nH]c3ccc(OC)cc23)c1 (configuration not stated),3%,
CC(=O)Nc1ccc(C)c(C(=O)N[C@H](C)c2cccc3ccccc23)c1,-7%,
Cc1ncc(CSSCc2cnc(C)c(O)c2CO)c(CO)c1O,-6%,
CC(=O)Nc1sc2c(c1-c1ccc3c(c1)OCCCO3)CCNC2,-7%,
Oc1ccc(NCc2ccccc2OCc2ccccc2F)cc1,8.9µM*,nsP2 cell sec=u;NSP2 full ctr=23µM*;Furin counterscr=-3%;nsP2 NS23 pep=21µM*;Papain cs=-10%;nsP2pro conf qHTS=u;HCV NS3 4A cs=u
CC(=O)OC[C@@]12C(=O)C[C@@H](C)[C@]3(C[C@@H](c4ccoc4)O[C@H]3OC(C)=O)[C@H]1CCC[C@]21CO1,12%[10 µM],
Oc1c(C(c2ccc(Cl)cc2Cl)N2CCOCC2)sc2nc(-c3ccco3)nn12 (configuration not stated),-20%,
Nc1ncnc2c1ncn2C1O[C@H](COP(=O)(O)OP(=O)(O)OP(=O)(O)O)[C@@H](O)[C@H]1O (some centres not stated),-17%,
OCC1(Cc2ccccc2F)CCCN(c2nnnn2-c2ccccc2)C1 (configuration not stated),i,
CN(Cc1ccccc1C(F)(F)F)S(=O)(=O)c1cccc(C(F)(F)F)c1,i,
SMILES,nsP2pro inh,others
CNc1ncc(-c2ccc3c(=O)c(C(=O)O)cn(C4CC4)c3c2C)cc1C,-5%[5.1 µM],
COc1cccc(-c2cc(C3CCN(C(=O)Nc4ccccc4C(F)(F)F)CC3)[nH]n2)c1,i,
CC(=O)N[C@@H](CCCCN)C(=O)N(C)[C@@H](CC(C)C)C(=O)N[C@H](C(=O)N(C)[C@@H](Cc1ccccc1)C(=O)N[C@H](Cc1ccccc1)C(N)=O)C(C)C,-6%[2.68 µM],
CCOc1cc(CN2CCC(C(Cc3ccccc3F)N(C)C(=O)c3cccs3)CC2)ccc1O (configuration not stated),-2%,
O=C(Nc1ccc2nc(SCC(=O)N3CCc4ccccc43)sc2c1)c1cccc(Cl)c1,-16%,
CC(C)=CCN1Cc2ccccc2NC(=O)C12CCNC2 (configuration not stated),10µM*,
Cc1cccc(C(=O)N2CC[C@H]3C(=O)NCCCCCCN(Cc4ccncc4)[C@@H]3C2)c1,-14%,
CC(C)c1noc(Cn2nc(-c3ccccc3)c3ccccc3c2=O)n1,2%,
CCNC(=O)N[C@@H]1C=C[C@@H](c2c(C)nn(-c3ccc(C(C)C)cc3)c2C)C1,-4%[39.2 µM],
Cc1cc(C)nc(NC(=S)N2CCN(c3ccc4occc4c3)CC2)c1,-5%,
Fc1cccc(-c2nc3ccccc3s2)c1,-2%,
CC(=O)OCC1=C(C(=O)O)N2C(=O)[C@@H](NC(=O)[C@H](N)c3ccccc3)[C@H]2SC1,-19%,
Cc1ccc(NC(=O)Nc2cc(-c3ccccc3-c3nn[nH]n3)ccc2N(CC(C)C)CC(C)C)cc1,3%,
COC(=O)C[C@H]1C(C)(C)[C@H](OC(C)=O)C2CC3=C4CC(=O)O[C@@H](c5ccoc5)[C@]4(C)CCC3[C@@]1(C)C2=O (some centres not stated),-2%[10 µM],
O=[N+]([O-])c1ccc(O/N=[N+](\[O-])N2CCN(c3ncccn3)CC2)c([N+](=O)[O-])c1,-25%,
C=C1CC23CC1CCC2C12OC(=O)C(C)(C(O)C(O)C1O)C2C3C(=O)O (configuration not stated),u,nsP2 cell sec=3%[33.5 µM];NSP2 full ctr=u;Furin counterscr=-4%[33.5 µM];nsP2 NS23 pep=-22%[33.5 µM];Papain cs=-11%[33.5 µM];nsP2pro conf qHTS=u;HCV NS3 4A cs=i
Nc1nc(O)c(C2=C3C(=Nc4ccccc43)C(=O)NCC2)[nH]1,u,nsP2 cell sec=6%;NSP2 full ctr=-3%;Furin counterscr=-9%;nsP2 NS23 pep=-12%;Papain cs=-14%;nsP2pro conf qHTS=-21%;HCV NS3 4A cs=i
CS(=O)(=O)Nc1ccc(OCC(=O)N2CCN(c3ccc(F)cc3)CC2)nc1,-15%,
C/C=C(/C)C(=O)O[C@H]1C(C)=CC23C(=O)C(C=C(CO)[C@@H](O)[C@]12O)[C@H]1[C@@H](C[C@H]3C)C1(C)C (some centres not stated),-2%,
CC(C)=CCC[C@](C)(O[C@@H]1O[C@H](CO)[C@@H](O)[C@H](O)[C@H]1O)[C@H]1CC[C@]2(C)[C@@H]1[C@H](O)C[C@@H]1[C@@]3(C)CC[C@H](O)C(C)(C)[C@@H]3CC[C@]12C,-1%,
C=C1C(=O)O[C@@H]2C[C@@H](C)[C@]34C[C@]5(C(=O)O[C@H]6CC(C)=C([C@H](C)CCCO)[C@H](OC(=O)C(C)CC)[C@H]65)[C@@H](C(C)=C3C[C@@H]12)[C@H]4OC(C)=O (some centres not stated),13%[10 µM],
OCC1(Cc2ccccc2)CCCN(Cc2cn[nH]c2-c2ccc(F)cc2)C1 (configuration not stated),-2%,
